Data reported in publication PMC7862700, “An all-to-all approach to the identification of sequence-specific readers for epigenetic DNA modifications on cytosine”.

How the values were obtained:
Test in all cases: DAPPL (digital affinity profiling via proximity ligation, sequencing); 10 mM Tris-HCl pH 7.5, 50 mM NaCl, 1 mM DTT, 4% glycerol, room temperature, 30 min; GST-TFs on glutathione beads, 16-mer random dsDNA library, 0.1% formaldehyde crosslink after washing; high values mean tight binding
Conditions in all cases: protein: recombinant; tags: N-terminal GST; dsDNA, one strand shown
[1] = molecular target: ETV1 (Homo sapiens, UniProt P50549 1-477)
In short: (§1)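 Human transcription factors fused to GST were expressed in yeast, captured on glutathione beads, given DNA barcodes and pooled with a GST-only negative control. Pools were incubated with 200 nmole of a 16-mer random double-stranded DNA library in Tris/NaCl/DTT/glycerol buffer at room temperature for 30 min. They were then washed, crosslinked with 0.1% formaldehyde, proximity-ligated (BsaI/T4 ligase, 1 h, 37 °C), PCR-amplified and sequenced on an Illumina NextSeq500. Binding signal is each 6-mer's read frequency for a factor divided by its frequency for the GST control.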

[2] = molecular target: T1, ERF (Homo sapiens, UniProt P50548 1-548)
T1 sequence: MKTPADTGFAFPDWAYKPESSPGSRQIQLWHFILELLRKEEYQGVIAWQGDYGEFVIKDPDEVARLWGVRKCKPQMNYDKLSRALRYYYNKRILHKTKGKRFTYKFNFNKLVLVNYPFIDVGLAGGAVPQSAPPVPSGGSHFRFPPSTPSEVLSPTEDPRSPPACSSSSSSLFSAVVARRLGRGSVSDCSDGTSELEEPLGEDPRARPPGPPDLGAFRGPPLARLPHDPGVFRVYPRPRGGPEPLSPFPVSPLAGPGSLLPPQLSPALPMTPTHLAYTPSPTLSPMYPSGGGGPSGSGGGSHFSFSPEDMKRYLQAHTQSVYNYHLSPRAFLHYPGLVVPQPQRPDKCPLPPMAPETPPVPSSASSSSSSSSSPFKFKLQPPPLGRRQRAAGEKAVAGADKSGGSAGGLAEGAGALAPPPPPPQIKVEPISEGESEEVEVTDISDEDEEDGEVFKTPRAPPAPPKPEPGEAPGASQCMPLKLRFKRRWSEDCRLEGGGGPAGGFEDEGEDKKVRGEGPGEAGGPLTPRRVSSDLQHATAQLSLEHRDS
In short: as §1

[3] = molecular target: T2, ETV3L (Homo sapiens, UniProt Q6ZN32 1-361)
T2 sequence: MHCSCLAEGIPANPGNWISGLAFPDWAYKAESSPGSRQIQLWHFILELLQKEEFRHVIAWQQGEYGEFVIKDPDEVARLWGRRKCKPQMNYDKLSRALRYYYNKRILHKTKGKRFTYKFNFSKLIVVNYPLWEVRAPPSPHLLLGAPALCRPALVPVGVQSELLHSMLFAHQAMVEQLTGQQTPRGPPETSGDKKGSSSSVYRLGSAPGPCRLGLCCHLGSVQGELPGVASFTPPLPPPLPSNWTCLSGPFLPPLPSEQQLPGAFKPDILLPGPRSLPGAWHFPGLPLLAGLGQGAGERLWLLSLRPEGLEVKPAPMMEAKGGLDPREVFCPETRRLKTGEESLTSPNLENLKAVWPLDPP
In short: as §1

[4] = molecular target: T3, ETS2 (Homo sapiens, UniProt P15036 1-469)
T3 sequence: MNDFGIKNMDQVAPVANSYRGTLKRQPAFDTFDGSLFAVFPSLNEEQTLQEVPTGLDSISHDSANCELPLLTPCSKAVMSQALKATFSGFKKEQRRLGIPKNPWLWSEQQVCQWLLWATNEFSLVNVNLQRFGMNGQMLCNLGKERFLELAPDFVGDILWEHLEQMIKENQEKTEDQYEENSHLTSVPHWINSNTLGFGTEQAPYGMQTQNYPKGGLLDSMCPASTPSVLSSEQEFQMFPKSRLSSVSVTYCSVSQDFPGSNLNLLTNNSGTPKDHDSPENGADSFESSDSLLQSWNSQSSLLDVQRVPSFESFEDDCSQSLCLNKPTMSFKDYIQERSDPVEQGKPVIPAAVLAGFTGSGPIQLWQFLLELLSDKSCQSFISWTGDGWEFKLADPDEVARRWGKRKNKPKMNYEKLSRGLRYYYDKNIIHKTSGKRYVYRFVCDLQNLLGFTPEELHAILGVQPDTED
In short: as §1

[5] = molecular target: T4, SPDEF (Homo sapiens, UniProt O95238 1-335)
T4 sequence: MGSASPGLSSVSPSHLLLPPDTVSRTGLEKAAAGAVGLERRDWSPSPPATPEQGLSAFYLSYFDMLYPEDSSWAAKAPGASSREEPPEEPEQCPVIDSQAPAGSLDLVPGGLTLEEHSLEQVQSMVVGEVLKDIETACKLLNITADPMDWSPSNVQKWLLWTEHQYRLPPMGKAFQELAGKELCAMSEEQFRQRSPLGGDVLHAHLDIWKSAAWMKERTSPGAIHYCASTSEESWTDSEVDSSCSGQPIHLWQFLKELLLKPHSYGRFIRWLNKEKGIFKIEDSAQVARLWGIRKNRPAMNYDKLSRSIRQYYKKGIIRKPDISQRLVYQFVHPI
In short: as §1

[6] = molecular target: T5, ETV7 (Homo sapiens, UniProt Q9Y603 1-341)
T5 sequence: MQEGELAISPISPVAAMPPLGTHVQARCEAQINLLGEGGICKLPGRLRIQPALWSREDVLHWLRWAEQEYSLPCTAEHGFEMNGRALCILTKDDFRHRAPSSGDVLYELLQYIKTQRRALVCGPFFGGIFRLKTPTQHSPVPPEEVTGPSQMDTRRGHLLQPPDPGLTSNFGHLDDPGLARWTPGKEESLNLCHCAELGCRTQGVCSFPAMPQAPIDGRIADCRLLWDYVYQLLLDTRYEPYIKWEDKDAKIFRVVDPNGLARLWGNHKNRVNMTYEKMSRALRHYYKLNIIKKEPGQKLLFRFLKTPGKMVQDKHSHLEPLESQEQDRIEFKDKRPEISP
In short: as §1

[7] = molecular target: T6, ELF5 (Homo sapiens, UniProt Q9UKW6-2 1-255)
T6 sequence: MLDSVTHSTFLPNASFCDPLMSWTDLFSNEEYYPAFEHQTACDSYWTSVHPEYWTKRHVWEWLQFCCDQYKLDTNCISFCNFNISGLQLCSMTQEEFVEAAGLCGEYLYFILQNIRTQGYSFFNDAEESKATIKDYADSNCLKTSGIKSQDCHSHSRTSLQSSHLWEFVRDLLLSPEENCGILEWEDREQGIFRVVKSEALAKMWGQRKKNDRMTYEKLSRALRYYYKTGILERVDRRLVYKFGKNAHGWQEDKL
In short: as §1

[8] = molecular target: T7, ETV3 (Homo sapiens, UniProt P41162-2 1-143)
T7 sequence: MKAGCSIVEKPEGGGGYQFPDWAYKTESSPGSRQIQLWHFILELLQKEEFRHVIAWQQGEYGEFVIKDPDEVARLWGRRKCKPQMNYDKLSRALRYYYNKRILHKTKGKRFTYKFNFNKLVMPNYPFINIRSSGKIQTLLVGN
In short: as §1

[9] = molecular target: ETV6 (Homo sapiens, UniProt P41212 1-452)
In short: as §1

ETV6, sequence (P41212 whole entry): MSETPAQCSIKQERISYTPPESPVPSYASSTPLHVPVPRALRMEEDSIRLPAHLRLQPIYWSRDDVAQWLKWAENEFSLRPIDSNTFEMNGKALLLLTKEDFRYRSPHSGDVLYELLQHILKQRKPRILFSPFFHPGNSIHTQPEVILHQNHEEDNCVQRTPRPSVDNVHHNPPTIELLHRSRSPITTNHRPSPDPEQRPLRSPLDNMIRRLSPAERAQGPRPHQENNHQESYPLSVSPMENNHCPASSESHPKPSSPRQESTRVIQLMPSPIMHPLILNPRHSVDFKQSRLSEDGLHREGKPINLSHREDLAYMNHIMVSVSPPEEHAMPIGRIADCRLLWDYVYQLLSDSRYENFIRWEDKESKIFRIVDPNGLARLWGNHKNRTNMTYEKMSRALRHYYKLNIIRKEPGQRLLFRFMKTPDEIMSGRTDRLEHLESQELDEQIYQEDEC
ETV1, sequence (P50549 whole entry, the tested form may be a part): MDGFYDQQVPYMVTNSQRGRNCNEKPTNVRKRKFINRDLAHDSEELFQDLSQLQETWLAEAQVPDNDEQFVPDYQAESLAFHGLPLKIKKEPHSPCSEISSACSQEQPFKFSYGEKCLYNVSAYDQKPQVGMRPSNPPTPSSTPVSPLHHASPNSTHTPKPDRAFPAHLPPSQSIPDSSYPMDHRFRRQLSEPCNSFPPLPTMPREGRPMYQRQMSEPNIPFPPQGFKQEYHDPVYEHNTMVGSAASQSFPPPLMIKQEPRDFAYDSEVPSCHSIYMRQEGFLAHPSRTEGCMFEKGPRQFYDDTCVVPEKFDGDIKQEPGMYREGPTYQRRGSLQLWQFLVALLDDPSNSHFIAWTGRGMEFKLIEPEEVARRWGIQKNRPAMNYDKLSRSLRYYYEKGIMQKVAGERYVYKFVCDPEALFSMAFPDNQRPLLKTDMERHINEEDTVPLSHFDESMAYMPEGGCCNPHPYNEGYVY

## TCCTTG
[1]
  binding signal: 1.35 fold enrichment (6-mer frequency, TF over GST control)
[2]
  binding signal: 1.39 fold enrichment (6-mer frequency, TF over GST control)
[3]
  binding signal: 1.29 fold enrichment (6-mer frequency, TF over GST control)
[4]
  binding signal: 1.28 fold enrichment (6-mer frequency, TF over GST control)
[5]
  binding signal: 1.48 fold enrichment (6-mer frequency, TF over GST control)
[6]
  binding signal: 1.22 fold enrichment (6-mer frequency, TF over GST control)
[7]
  binding signal: 1.95 fold enrichment (6-mer frequency, TF over GST control)
[8]
  binding signal: 1.36 fold enrichment (6-mer frequency, TF over GST control)
[9]
  binding signal: 1.19 fold enrichment (6-mer frequency, TF over GST control)
